87 molecules from PubChem BioAssay AID1851 (National Center for Advancing Translational Sciences (NCATS), 2009) can be followed below.

Out of some 16,000 compounds screened, about 4,000 (25%) were called active. Not shown: some 26% with an inconclusive outcome. The list is a sample of the results. A number with no mark means an inactive call. The call rests on the fitted dose curve; in most records, active means well fitted curve in the direction sought with a large enough effect; inconclusive means small, poorly fitted or top-dose-only effect, or effect the other way; inactive means no such curve, though single readings can be large or run the other way.
On the % scale 0 is the no-effect control and ±100 the full control effect.

Sequence of Cytochrome P450 2C9 (Homo sapiens) (P11712 whole entry, looked up): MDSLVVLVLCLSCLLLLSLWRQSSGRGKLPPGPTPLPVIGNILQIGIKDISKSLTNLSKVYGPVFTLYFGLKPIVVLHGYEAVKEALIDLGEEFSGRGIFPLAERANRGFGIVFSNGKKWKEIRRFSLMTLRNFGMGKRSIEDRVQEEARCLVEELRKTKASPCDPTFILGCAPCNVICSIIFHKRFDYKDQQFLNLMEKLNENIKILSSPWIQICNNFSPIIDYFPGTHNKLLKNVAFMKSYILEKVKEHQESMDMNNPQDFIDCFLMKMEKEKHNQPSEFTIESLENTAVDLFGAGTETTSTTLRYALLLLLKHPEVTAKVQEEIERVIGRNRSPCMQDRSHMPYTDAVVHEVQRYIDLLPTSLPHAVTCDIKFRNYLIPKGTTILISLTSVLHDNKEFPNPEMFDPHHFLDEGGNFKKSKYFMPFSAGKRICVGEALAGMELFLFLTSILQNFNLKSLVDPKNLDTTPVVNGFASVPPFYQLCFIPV

This assay addresses Cytochrome P450 2C9 (Homo sapiens) (UniProt P11712). The assay is described as follows: Cytochrome panel assay with activity outcomes. Conditions: recombinant CYP, pro-luciferin dealkylation, luminescence, p450-cyp2c9; series mostly up to 57.1 µM; activity, negative = inhibition: at the top concentration.
As to `C[C@H](O)C(=O)C1=Nc2c(nc(N)[nH]c2=O)NC1`, the “activity, negative = inhibition” value is 15.9%.

In general, AC50 refers to the concentration giving half of the maximal activity seen. In the case of `CCOC(=O)N1CCC(NC(=O)c2cc(S(=O)(=O)N3CCCC3)cn2C)CC1`, the AC50 was 7.08 µM (active).

As for `CN(C)C(=C(C#N)C#N)N1CCN(c2ccc(Cl)c(Cl)c2)CC1`, the AC50 is 12.6 µM (active).

With `Cc1noc(NS(=O)(=O)c2ccc(N/C=C/C(=O)c3ccc4c(c3)OCO4)cc2)c1C`, the half-maximal activity concentration (AC50) is 12.6 µM (active).

Regarding `C[N+]1(CC(=O)OCCCc2ccccc2)CCOCC1`, the “activity, negative = inhibition” value was -7.29%.

`c1ccc(C2OCC3(CO2)COC(c2ccccc2)OC3)cc1` (configuration not stated): the “activity, negative = inhibition” value is -37.5%.

As to `Cc1c(C(=O)NN2CCOCC2)nn(-c2ccc(Cl)cc2Cl)c1-c1ccc(I)cc1`, the AC50 is 6.31 µM (active).

On to `CCc1cc(C(c2ccccc2OC)N2CCOCC2)c(NC(=O)c2ccccc2)s1` (configuration not stated), for which the AC50 was 1.58 µM (active).

For `COc1cccc(Cn2c(=O)cnc3cncnc32)c1`, the AC50 was 31.6 µM (active).

Regarding `COC(=O)[C@@]1(Cc2ccccc2)[C@H]2c3cc(C(=O)N4CCCC4)n(Cc4cc(F)cc5c4OCOC5)c3C[C@H]2CN1C(=O)c1ccccc1`, the AC50 is 0.316 µM (active).

As to `Cn1c(-c2sccc2OCc2ccccc2)n[nH]c1=S`, the AC50 was 11.2 µM (active).

Regarding `CC1=C(C(=O)Nc2cccnc2)C(c2cccnc2)n2nc(-c3cccs3)nc2N1` (configuration not stated), the AC50 was 8.91 µM (active).

On to `O=[N+]([O-])c1cccc2c[nH]nc12`, for which the “activity, negative = inhibition” value was 7.17%.

For `COc1ccccc1-c1nccc(NCc2ccccc2)n1`, the activity, negative = inhibition was 4.32% [at 2.29 µM].

Regarding `O=C(O)c1cc([N+](=O)[O-])ccc1NCCCc1ccccc1`, the AC50 was 0.501 µM (active).

On to `COc1ccc(/C=C2\SC(=O)N(CCNC(=O)C3CC(=O)N(c4ccccc4)C3)C2=O)cc1` (configuration not stated), for which the AC50 is 7.94 µM (active).

Consider `CCOC(=O)N1CCC(NC(=O)CSCc2cnn(-c3ccccc3)c2-n2cccc2)CC1`, for which the AC50 is 4.47 µM (active).

Turning to `Cc1cc(Cl)ccc1OCC(=O)Nc1nc(N)nc(N)n1`, the activity, negative = inhibition was 23.6% [at 11.4 µM].

Turning to `N#CCSc1nc2cc(C(=O)N3CCCC3)ccc2c(=O)n1Cc1ccccc1`, the AC50 is 3.98 µM (active).

`COCCn1c(=O)c(CCc2ccccc2)nc2cnc(Oc3ccc(OC)cc3)nc21`: the AC50 is 10 µM (active).

`COC(=O)c1nnn(Cc2ccccc2)c1N`: the “activity, negative = inhibition” value was 8.99%.

On to `COc1ccc(S(=O)(=O)NNC(=O)C2Cc3c(ccc4ccccc34)O2)cc1` (configuration not stated), for which the AC50 is 7.94 µM (active).

Consider `COc1cc(/C=C(/C#N)c2nc3ccccc3[nH]2)ccc1Oc1ncccc1[N+](=O)[O-]`, for which the AC50 was 2 µM (active).

Turning to `CCC/C=C(\CCC)C(NS(=O)(=O)c1cccc2cccnc12)c1ccc(C(=O)OC)cc1` (configuration not stated), the concentration at half-maximal activity (AC50) was 1.58 µM (active).

Turning to `Cc1ccc(C(c2nnnn2C2CCCC2)N2CCN3CCCC3C2)cc1` (configuration not stated), the “activity, negative = inhibition” value is -15.1%.

Regarding `Cc1nc2c(C(=O)NCCC(C)C)c[nH]n2c(=O)c1Cc1ccccc1F`, the AC50 is 2.82 µM (active).

Regarding `COc1cc(OC)c(C(=O)CCCCN2CCC3(CC2)NC(=O)NC3=O)cc1NS(=O)(=O)c1ccc(C(F)(F)F)cc1`, the “activity, negative = inhibition” value was 22.9%.

With `Nc1c(S(=O)(=O)O)cc(Nc2cccc(S(N)(=O)=O)c2)c2c1C(=O)c1ccccc1C2=O`, the AC50 was 3.16 µM (active).

For `OC[C@@H]1O[C@@H](O)[C@H](N=Cc2ccc3c(c2)OCO3)[C@@H](O)[C@@H]1O`, the activity, negative = inhibition is 12.1% [at 11.4 µM].

For `Cc1ccccc1OCC(=O)N/N=C1\CCOc2c(C)cccc21`, the “activity, negative = inhibition” value was -0.88%.

Consider `Cc1cc2c(c(=O)o1)[C@@H](O)[C@H]1O[C@@H]1C2=O`, for which the activity, negative = inhibition is -1.55% [at 11.4 µM].

For the molecule `CC(=O)c1cnc2c(C(=O)O)cnn2c1C`, the “activity, negative = inhibition” value was 2.38%.

Regarding `Nc1ncnc2nc(N3CCN(CCO)CC3)[nH]c12`, the activity, negative = inhibition was -3.79% [at 11.4 µM].

In the case of `O[C@@H](c1cc([C@@]23C[C@H]4CC[C@@H]2C[C@H](C4)C3)nc2c(Cl)cc(Cl)cc12)[C@@H]1CCCCN1`, the activity, negative = inhibition was -4.65% [at 11.4 µM].

In the case of `O=C1c2ccccc2C(=O)N1C[C@]1(C(=O)O)NCCS1(=O)=O`, the activity, negative = inhibition was -4.49% [at 11.4 µM].

With `OC[C@@H]1NC[C@@H](O)[C@H]1O`, the “activity, negative = inhibition” value was 27.3%.

Take `O=C(CC(NS(=O)(=O)c1ccc(Cl)cc1)c1ccco1)NCc1ccco1` (configuration not stated): the AC50 is 10 µM (active).

On to `CC(C)c1cc(CN(C)C)c(O)c(C(C)(C)C)c1`, for which the activity, negative = inhibition was 1.03% [at 11.4 µM].

As for `CCCCCCCCCCCCCCC/C=C\[C@H](O)[C@@H](NC(=O)CCCCCCCCCCCCC)OC` (tested in a mixture with another compound), the “activity, negative = inhibition” value is -1.65%.

Take `O[C@@H](C1=C/C(=C\c2ccncc2)c2ccccc21)c1ccncc1`: the AC50 is 0.1 µM (active).

For `CN(C)c1ncc2nc(-c3ccc(Cl)cc3)c(=O)n(Cc3ccc(F)cc3)c2n1`, the “activity, negative = inhibition” value was -15%.

On to `CNc1csc(C)c(C)c1=O`, for which the “activity, negative = inhibition” value was 6.4%.

On to `NC(=O)/C(=N\O)c1ccccc1`, for which the “activity, negative = inhibition” value was -1.79%.

As to `Cc1cnc(CNc2ncnc3ccc(-c4cccc(C#N)c4)cc23)cn1`, the activity, negative = inhibition was -16.4% [at 2.29 µM].

Take `Cc1ccc(S(=O)(=O)N[C@H](C(=O)N2CCC(C(=O)NCC(=O)O)CC2)C(C)C)cc1`: the “activity, negative = inhibition” value is -28.2%.

For `C[C@](O)(C(=O)Nc1ccc(S(=O)(=O)c2ccccc2)cc1)C(F)(F)F`, the “activity, negative = inhibition” value is -10.9%.

As for `CSc1ncnc2c1ncn2[C@@H]1O[C@@H](CO)[C@H](O)O[C@@H]1O`, the activity, negative = inhibition was 1.22% [at 11.4 µM].

With `COc1ccccc1-c1cc(NCc2cccnc2)ncn1`, the activity, negative = inhibition is -17.3% [at 2.29 µM].

As to `c1ccc2nc(C3=NCCN3)cnc2c1`, the “activity, negative = inhibition” value is 16.2%.

As to `CC1CN(C(=O)CN2C(=O)NC3(CCCCCC3)C2=O)CC(C)O1` (configuration not stated), the “activity, negative = inhibition” value was -2.81%.

Regarding `CC(C)Nc1nc(NC(C)(C)C)nc(Oc2ccc(=O)n(-c3ccccc3)n2)n1`, the AC50 was 20 µM (active).

As to `C/C(CC(=O)Nc1cc(C)ccn1)=N\NC(=O)COc1cccc(C)c1`, the “activity, negative = inhibition” value was -22%.

Turning to `CN(C)c1nc(-c2cccc(NS(C)(=O)=O)c2)nc2ccccc12`, the “activity, negative = inhibition” value is 15.7% [at 2.29 µM].

As for `O=C(CSc1nnc(CNc2ccc(F)cc2)o1)N1c2ccccc2Sc2ccccc21`, the AC50 was 4.47 µM (active).

For the molecule `C=CCNC(=O)CC(=O)N/N=C/c1cccc(Br)c1`, the “activity, negative = inhibition” value is -4.91%.

Turning to `O=C(CC1(O)CCCCC1)OC1CCCC1`, the activity, negative = inhibition is -26.4% [at 11.4 µM].

Turning to `CCOC(=O)N1CCN(C(=O)c2ccc3c(=O)n(-c4ccc(OC)cc4)c(=S)[nH]c3c2)CC1`, the “activity, negative = inhibition” value is -21.8%.

In the case of `COCC(=O)N1CCC2(CCCN(Cc3ccccc3OC)C2)CC1`, the “activity, negative = inhibition” value is -0.625%.

For the molecule `O=C(CNc1cccc(Cl)c1)c1ccc(Cl)cc1`, the “activity, negative = inhibition” value is -14.9%.

For `O=[N+]([O-])c1cc(/C=N/N2CCN(C3c4ccccc4-c4ccccc43)CC2)ccc1Cl`, the “activity, negative = inhibition” value was -13.6%.

On to `C[C@H](Oc1ccccc1)C(=O)N[C@@H]1C(=O)N2[C@@H]1SC(C)(C)[C@@H]2C(=O)O`, for which the AC50 entry was “inactive”.

Turning to `CCOc1ccc(OCCOc2ncnc3ccccc23)cc1`, the AC50 is 17.8 µM (active).

Take `COc1cc(-c2nnc(SCC(=O)Nc3ccc4c(c3)OCCO4)o2)cc(OC)c1OC`: the AC50 was 1.41 µM (active).

Consider `CCOC(=O)c1cc2c(=O)n3ccccc3nc2n(CCCOC)c1=NC(=O)C(C)(C)C`, for which the AC50 is 1.58 µM (active).

With `CCSc1nc2c(c(=O)[nH]1)C(c1ccncc1)C(C(=O)OC(C)C)=C(C)N2` (configuration not stated), the AC50 was 2.82 µM (active).

Consider `C[N+](C)(N)Cc1csc(-c2ccc(Cl)cc2)n1`, for which the activity, negative = inhibition is 2.29% [at 11.4 µM].

With `CN(C)c1ncc2nc(CCc3ccccc3)c(=O)n(C3CC3)c2n1`, the AC50 was 12.6 µM (active).

As to `CS(=O)(=O)Nc1ccc(S(=O)(=O)N2CCOCC2)cc1`, the “activity, negative = inhibition” value was -26.6%.

In the case of `N[C@H](CCCP(=O)(O)O)C(=O)O`, the “activity, negative = inhibition” value is -10.4%.

For `O=C(O)CNc1ccc(C(=O)O)cc1`, the activity, negative = inhibition is 3.72% [at 11.4 µM].

As for `CCOc1ccc(-n2ccnc2SCC(=O)Nc2nnc(CC)s2)cc1`, the AC50 is 12.6 µM (active).

Consider `CCNCCCNCCCNCCCNCC`, for which the “activity, negative = inhibition” value is 25.3%.

`CN1CCN(CC(=O)N2c3ccccc3Sc3cc4ccccc4cc32)CC1`: the activity, negative = inhibition was 5.77% [at 11.4 µM].

Consider `COC(=O)c1ccc(NC(=O)Cn2nc(-c3ccncc3)nc2SCC(=O)Nc2nccs2)cc1`, for which the AC50 was 0.224 µM (active).

In the case of `CCOc1cc(/C=N/O)cc(Cl)c1OC`, the “activity, negative = inhibition” value is 18.3%.

On to `Cc1ccc(S(=O)(=O)N(CCCN2CCCC2=O)Cc2cc3c(C)ccc(C)c3[nH]c2=O)cc1`, for which the AC50 is 3.16 µM (active).

As for `O=C(c1ccc2c(c1)OCCO2)C1CCN(S(=O)(=O)c2ccccc2F)CC1`, the “activity, negative = inhibition” value was -25.3%.

Regarding `Cc1ccc(CS(=O)(=O)CCC(=O)NCCCN2CCCC2)cc1`, the “activity, negative = inhibition” value is -9.15%.

With `COc1cnc(-c2ccccn2)nc1Oc1ccc(Cl)c2ccccc12`, the AC50 was 12.6 µM (active).

For the molecule `O=c1ccn(-c2cccc(C(F)(F)F)c2)nc1-c1ccn(-c2ccccc2F)n1`, the AC50 is 10 µM (active).

As for `CON(c1nc(N(C)C)nc(N(C)C)n1)S(=O)(=O)c1ccccc1Cl`, the AC50 was 11.2 µM (active).

Regarding `O=C1c2ccccc2C(=O)c2c(NC3CCCCC3)ccc(Nc3ccc(S(=O)(=O)O)cc3)c21`, the activity, negative = inhibition was -7.2% [at 11.4 µM].

Take `Cc1ccc(C(=O)C2=C(O)C(=O)N(CCCn3ccnc3)C2c2ccc(OC(C)C)cc2)o1` (configuration not stated): the concentration at half-maximal activity (AC50) is 11.2 µM (active).

With `COC(=O)C1=C(C)N=C2SC(C)C(=O)N2C1/C=C/c1ccccc1` (configuration not stated), the AC50 is 4.47 µM (active).

On to `CCc1cc2c(nc1CC)CCN(CC/C(C)=N/OC[C@@H](O)[C@@H]1O[C@@H]3OC(C)(C)O[C@@H]3[C@H]1O)C2`, for which the activity, negative = inhibition was -13.5% [at 11.4 µM].

For the molecule `C=C1C(=O)C=C2CN(C(=O)c3ccccc3)[C@@](Cc3ccc(F)cc3)(C(=O)OC)[C@@H]12`, the AC50 was 3.98 µM (active).

For `COc1cc(OC)c2nc(C)c3c(c2c1)N(c1ccc(O)cc1)CC3`, the “activity, negative = inhibition” value was -9.41%.
